# Experimental data: PubChem BioAssay (NCI)
# The panel holds about 83,000 compounds, 20% with a hit somewhere; the sample as a whole holds those more often.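 48-hour exposure, single concentration, 96-well plates; percent growth endpoint where 0 means no net growth. Active: below 10.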 Unmarked numbers belong to inactive results. Activity calls are given as the source filed them.
# Columns and labels:
# Test in all cases: NCI-60 one-dose screen, 48 h (100 = growth as untreated, 0 = no growth, -100 = all killed)
# Conditions in all cases: 10 µM unless noted
# NCI-H23 lung = tested on: NCI-H23 lung
# NCI-H226 lung = tested on: NCI-H226 lung
# NCI-H322M lung = tested on: NCI-H322M lung
# HOP-62 NSCLC = tested on: HOP-62 NSCLC
# NCI-H460 lung = tested on: NCI-H460 lung
# HOP-92 NSCLC = tested on: HOP-92 NSCLC
# NCI-H522 lung = tested on: NCI-H522 lung
# A549/ATCC NSCLC = tested on: A549/ATCC NSCLC
# 786-0 renal = tested on: 786-0 renal
# COLO 205 colon = tested on: COLO 205 colon
# DU-145 prostate = tested on: DU-145 prostate
# K-562 leukemia = tested on: K-562 leukemia
# MALME-3M melanoma = tested on: MALME-3M melanoma
# MDA-MB-231 breast = tested on: MDA-MB-231 breast
# RXF 393 renal = tested on: RXF 393 renal
# SF-268 CNS = tested on: SF-268 CNS
# SF-295 CNS = tested on: SF-295 CNS
# SF-539 CNS = tested on: SF-539 CNS
# UACC-257 melanoma = tested on: UACC-257 melanoma
# M14 melanoma = tested on: M14 melanoma
SMILES,growth (NCI-H23 lung),growth (NCI-H226 lung),growth (NCI-H322M lung),growth (HOP-62 NSCLC),growth (NCI-H460 lung),growth (HOP-92 NSCLC),growth (NCI-H522 lung),growth (A549/ATCC NSCLC),growth (786-0 renal),growth (COLO 205 colon),growth (DU-145 prostate),growth (K-562 leukemia),growth (MALME-3M melanoma),growth (MDA-MB-231 breast),growth (RXF 393 renal),growth (SF-268 CNS),growth (SF-295 CNS),growth (SF-539 CNS),growth (UACC-257 melanoma),growth (M14 melanoma)
COc1ccc(-c2cc(-c3ccccc3)c(C#N)c(=O)[nH]2)cc1S(N)(=O)=O,106%,103%,113%,97.6%,104%,110%,93.3%,98.7%,94.7%,118%,103%,109%,97.9%,-18.1% (active),100%,101%,108%,96.3%,98.9%,99.7%
CC(C)(C)C(=O)c1c2c(c3ccc4c5ccccc5ccc4n13)C(=O)c1ccccc1C2=O,73.5%,73.1%,97.5%,84.6%,55.9%,104%,91.5%,84.9%,109%,102%,95.6%,103%,9.73% (active),85.7%,105%,101%,99.6%,87.2%,105%,71.3%
S=C(Nc1ccc(OCc2nc3ccc(Cl)cc3[nH]2)cc1)NC1CCCCC1,-68.3% (active),-1.48% (active),9.78% (active),-20.7% (active),-21.5% (active),-4.42% (active),-21.4% (active),15.6%,-20.6% (active),-68.4% (active),7.09% (active),5.65% (active),-21.6% (active),-76.3% (active),-52.3% (active),5.6% (active),-15.9% (active),-79.3% (active),33.3%,-37.2% (active)
CCCN(CCC)S(=O)(=O)c1ccc(C(=O)O)cc1.CCCN(CCC)S(=O)(=O)c1ccc(C(=O)O)cc1.[Cl][Pt+2][Cl].[NH2-].[NH2-],-44.1% (active),23.2%,42.6%,30.4%,0.596% (active),5.16% (active),-54.9% (active),33%,14%,-57.7% (active),13.2%,9.96% (active),-98.1% (active),-22.8% (active),-59.6% (active),17.5%,32.9%,15.6%,-0.891% (active),33%
c1ccc(CSc2nnc(-c3ccc4nc(-c5ccccc5)[nH]c4c3)o2)cc1,68%,-40.1% (active),35.9%,-3.53% (active),-41.3% (active),32.2%,33.7%,-12.4% (active),-17.3% (active),78.3%,21.4%,33.5%,7.77% (active),-12.8% (active),-22.1% (active),8.24% (active),17.1%,-39.9% (active),57.6%,41.5%
Nc1nn2c(-c3cc4cc(Br)ccc4oc3=O)ccnc2c1N=Nc1ccccc1,1.73% (active),-55.6% (active),8.62% (active),1.3% (active),-28% (active),-18.8% (active),-51.6% (active),53.4%,-3.59% (active),80.2%,37.1%,83.2%,26.2%,-36.8% (active),-53% (active),-28.4% (active),9.13% (active),-84.4% (active),61.8%,74.9%
COc1ccc(/C=C/C(=O)c2ccc(OC)c(S(N)(=O)=O)c2)c(C(F)(F)F)c1,-78.3% (active),-40.9% (active),-2.93% (active),-5.21% (active),4.78% (active),6.4% (active),9.43% (active),10.6%,-82% (active),4.9% (active),16.4%,7% (active),17.8%,5.46% (active),16.4%,15.5%,37.5%,-84.9% (active),62.3%,-48.5% (active)
Cc1ccc(S(=O)(=O)N(CCn2ccnc2[N+](=O)[O-])CCn2ccnc2[N+](=O)[O-])cc1,104%,100%,107%,108%,109%,106%,91.5%,102%,101%,111%,106%,95.7%,111%,104%,84.3%,111%,109%,97.6%,108%,97.6%
